What all share (assay): DAPPL (digital affinity profiling via proximity ligation, sequencing); 10 mM Tris-HCl pH 7.5, 50 mM NaCl, 1 mM DTT, 4% glycerol, room temperature, 30 min; GST-TFs on glutathione beads, 16-mer random dsDNA library, 0.1% formaldehyde crosslink after washing; high values mean tight binding
What all share (settings): protein: recombinant; tags: N-terminal GST; dsDNA, one strand shown

One experiment addresses T1, ETV2 (Homo sapiens, UniProt O00321 1-342).
T1 sequence: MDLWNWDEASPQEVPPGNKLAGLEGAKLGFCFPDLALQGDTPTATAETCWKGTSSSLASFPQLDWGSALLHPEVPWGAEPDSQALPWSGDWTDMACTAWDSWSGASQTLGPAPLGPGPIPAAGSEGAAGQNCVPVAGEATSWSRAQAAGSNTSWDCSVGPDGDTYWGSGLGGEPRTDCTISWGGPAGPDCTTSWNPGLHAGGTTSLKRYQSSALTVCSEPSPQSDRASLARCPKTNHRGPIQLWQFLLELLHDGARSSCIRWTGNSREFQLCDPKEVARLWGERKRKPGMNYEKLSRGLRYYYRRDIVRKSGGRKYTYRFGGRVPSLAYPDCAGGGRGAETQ
An outline of the steps:
(§1)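 Each value of binding signal is a hexamer's read frequency for a factor divided by the same hexamer's frequency in the tag-only sample. Barcoded, bead-captured GST fusions of human transcription factors made in yeast were pooled with that sample and incubated with 200 nmole of a random double-stranded 16-mer DNA library in Tris/NaCl/DTT/glycerol buffer at room temperature for 30 min. Washing, 0.1% formaldehyde crosslinking, proximity ligation, PCR and Illumina NextSeq500 sequencing followed.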

The target of another experiment is T2, ELF3 (Homo sapiens, UniProt P78545 1-371).
T2 sequence: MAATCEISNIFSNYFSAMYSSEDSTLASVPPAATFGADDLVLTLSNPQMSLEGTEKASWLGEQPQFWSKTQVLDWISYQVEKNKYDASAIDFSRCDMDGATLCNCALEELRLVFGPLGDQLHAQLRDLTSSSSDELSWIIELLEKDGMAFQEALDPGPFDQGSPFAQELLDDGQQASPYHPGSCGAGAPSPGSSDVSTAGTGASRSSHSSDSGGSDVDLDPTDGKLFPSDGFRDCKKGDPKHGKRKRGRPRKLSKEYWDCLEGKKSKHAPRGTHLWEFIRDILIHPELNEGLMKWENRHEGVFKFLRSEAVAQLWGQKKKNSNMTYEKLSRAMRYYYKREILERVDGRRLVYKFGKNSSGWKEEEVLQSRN
Summed up:
as §1

In another experiment the target is ETV1 (Homo sapiens, UniProt P50549 1-477). An outline of the steps:
as §1

In another experiment the target is T3, ERF (Homo sapiens, UniProt P50548 1-548).
T3 sequence: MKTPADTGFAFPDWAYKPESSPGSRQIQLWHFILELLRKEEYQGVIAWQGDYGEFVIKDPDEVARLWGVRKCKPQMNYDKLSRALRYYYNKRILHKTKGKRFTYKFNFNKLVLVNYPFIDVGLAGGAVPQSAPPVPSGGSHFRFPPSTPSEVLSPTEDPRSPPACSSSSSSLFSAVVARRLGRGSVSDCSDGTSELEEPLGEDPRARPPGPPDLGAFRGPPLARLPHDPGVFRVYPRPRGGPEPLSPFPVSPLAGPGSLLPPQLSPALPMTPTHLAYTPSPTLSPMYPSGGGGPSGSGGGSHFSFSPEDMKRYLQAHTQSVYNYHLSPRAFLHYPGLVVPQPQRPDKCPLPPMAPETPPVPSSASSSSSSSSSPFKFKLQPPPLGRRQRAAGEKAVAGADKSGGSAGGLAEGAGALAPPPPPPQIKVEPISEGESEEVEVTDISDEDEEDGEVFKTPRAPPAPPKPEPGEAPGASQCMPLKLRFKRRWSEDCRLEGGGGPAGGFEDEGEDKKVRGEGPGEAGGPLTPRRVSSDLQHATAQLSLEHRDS
Summed up:
as §1

For another experiment, the target named is T4, ETV3L (Homo sapiens, UniProt Q6ZN32 1-361).
T4 sequence: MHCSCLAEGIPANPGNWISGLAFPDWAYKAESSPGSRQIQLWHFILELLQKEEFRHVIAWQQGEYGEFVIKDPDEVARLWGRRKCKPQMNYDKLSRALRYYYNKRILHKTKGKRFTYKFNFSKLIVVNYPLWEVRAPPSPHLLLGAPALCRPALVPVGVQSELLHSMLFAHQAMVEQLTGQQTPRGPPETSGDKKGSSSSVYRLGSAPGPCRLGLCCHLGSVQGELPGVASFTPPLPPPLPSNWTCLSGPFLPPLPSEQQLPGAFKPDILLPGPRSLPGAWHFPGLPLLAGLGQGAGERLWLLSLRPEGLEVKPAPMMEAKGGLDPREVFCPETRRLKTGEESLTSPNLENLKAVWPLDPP
An outline of the steps: as §1

The target in a further experiment is T5, SPDEF (Homo sapiens, UniProt O95238 1-335).
T5 sequence: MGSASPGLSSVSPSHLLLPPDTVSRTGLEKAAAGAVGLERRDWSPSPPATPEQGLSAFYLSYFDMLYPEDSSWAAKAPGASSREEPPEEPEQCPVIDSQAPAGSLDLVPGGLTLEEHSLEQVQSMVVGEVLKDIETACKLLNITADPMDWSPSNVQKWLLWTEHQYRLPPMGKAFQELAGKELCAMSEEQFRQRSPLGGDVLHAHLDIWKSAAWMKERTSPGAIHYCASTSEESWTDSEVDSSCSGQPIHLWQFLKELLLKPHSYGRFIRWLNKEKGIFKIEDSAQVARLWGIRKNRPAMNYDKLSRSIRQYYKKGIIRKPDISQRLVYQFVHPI
Summed up: as §1

The target of another experiment is T6, ETV7 (Homo sapiens, UniProt Q9Y603 1-341).
T6 sequence: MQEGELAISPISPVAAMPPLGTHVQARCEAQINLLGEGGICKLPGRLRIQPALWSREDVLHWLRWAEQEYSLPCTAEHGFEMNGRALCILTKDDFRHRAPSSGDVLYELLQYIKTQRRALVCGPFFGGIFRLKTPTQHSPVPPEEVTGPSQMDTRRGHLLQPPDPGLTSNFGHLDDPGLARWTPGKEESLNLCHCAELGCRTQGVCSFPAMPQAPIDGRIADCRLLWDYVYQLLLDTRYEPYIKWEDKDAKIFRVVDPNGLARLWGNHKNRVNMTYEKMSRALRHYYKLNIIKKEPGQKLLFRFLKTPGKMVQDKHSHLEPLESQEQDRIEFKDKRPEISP
Summed up: as §1

The target in another experiment is T7, ELF5 (Homo sapiens, UniProt Q9UKW6-2 1-255).
T7 sequence: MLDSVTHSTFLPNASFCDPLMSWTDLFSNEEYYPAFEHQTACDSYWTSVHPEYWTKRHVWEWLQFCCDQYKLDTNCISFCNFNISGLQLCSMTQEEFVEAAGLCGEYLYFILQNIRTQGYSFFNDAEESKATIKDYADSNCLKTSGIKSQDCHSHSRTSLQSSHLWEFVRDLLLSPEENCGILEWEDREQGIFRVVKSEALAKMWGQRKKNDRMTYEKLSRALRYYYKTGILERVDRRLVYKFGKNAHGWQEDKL
Summed up: as §1

A further experiment deals with ETV6 (Homo sapiens, UniProt P41212 1-452). An outline of the steps:
as §1

Chain of ETV1 (P50549 whole entry): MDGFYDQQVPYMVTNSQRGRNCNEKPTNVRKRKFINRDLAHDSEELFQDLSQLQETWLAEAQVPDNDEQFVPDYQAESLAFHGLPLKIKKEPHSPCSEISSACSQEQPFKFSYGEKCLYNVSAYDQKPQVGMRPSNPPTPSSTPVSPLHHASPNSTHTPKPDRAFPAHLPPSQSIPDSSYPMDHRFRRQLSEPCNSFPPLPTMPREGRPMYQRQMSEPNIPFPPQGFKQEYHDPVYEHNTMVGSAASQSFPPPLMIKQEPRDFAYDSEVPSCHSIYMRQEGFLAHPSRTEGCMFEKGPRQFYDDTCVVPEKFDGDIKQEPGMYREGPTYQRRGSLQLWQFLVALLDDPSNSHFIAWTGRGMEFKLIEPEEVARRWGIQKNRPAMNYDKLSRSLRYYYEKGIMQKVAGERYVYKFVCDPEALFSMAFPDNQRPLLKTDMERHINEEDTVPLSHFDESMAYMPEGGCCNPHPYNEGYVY
Chain of ETV6 (P41212 whole entry): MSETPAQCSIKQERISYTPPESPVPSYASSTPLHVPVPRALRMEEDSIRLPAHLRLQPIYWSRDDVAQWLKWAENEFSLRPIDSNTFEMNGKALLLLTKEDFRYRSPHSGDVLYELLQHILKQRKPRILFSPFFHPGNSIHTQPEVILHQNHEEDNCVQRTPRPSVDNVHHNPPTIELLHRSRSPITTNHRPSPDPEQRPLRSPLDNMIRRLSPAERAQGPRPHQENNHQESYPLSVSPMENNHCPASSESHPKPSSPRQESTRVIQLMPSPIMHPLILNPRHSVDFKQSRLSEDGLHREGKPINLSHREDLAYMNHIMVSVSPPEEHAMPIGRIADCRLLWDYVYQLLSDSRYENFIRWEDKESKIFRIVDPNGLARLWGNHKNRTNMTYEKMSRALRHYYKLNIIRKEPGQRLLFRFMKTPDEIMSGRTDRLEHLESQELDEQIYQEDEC

With CACACC, the binding signal with ETV2 is 1.03 fold enrichment (6-mer frequency, TF over GST control); in the experiment with ELF3, 1.02 fold enrichment (6-mer frequency, TF over GST control); with ETV1 it was 1.14 fold enrichment (6-mer frequency, TF over GST control); with ERF, 1.02 fold enrichment (6-mer frequency, TF over GST control); with ETV3L it was 1.02 fold enrichment (6-mer frequency, TF over GST control); with SPDEF, 1.02 fold enrichment (6-mer frequency, TF over GST control). Further, the binding signal with ETV7 was 1.01 fold enrichment (6-mer frequency, TF over GST control); in the experiment with ELF5 it was 1.03 fold enrichment (6-mer frequency, TF over GST control); with ETV6, 1.01 fold enrichment (6-mer frequency, TF over GST control).

For the origin of these results see PMC7862700, “An all-to-all approach to the identification of sequence-specific readers for epigenetic DNA modifications on cytosine”.
